Calls of active or inactive are those of the source. Rule for the calls: active = hit-call score of the fitted dose curve at least 0.9, where 1 is the maximum; inactive = score below 0.9.
The molecules below were run on TTR (gene 7276) (assay: CCTE_GLTED_hTTR_0.125uM: CCTE's human Transthyretin (hTTR) Inhibition Assay, with 0.125uM TTR, Great Lakes Toxicology and Ecology Division (GLTED) Lab (AID 2284431)).
Description: CCTE_GLTED_hTTR is a cell-free, single-readout assay designed to test the chemicals' ability to displace T4 from the human transthyretin (TTR) protein. TTR (at 0.125uM or 0.5uM) is incubated in presence of test chemical for 2 hours during which disrupting chemicals displace ANSA from the TTR protein. Results read fluorescence at 380 excitation and 475 emission.CCTE_GLTED_hTTR_0.125uM is the assay component measured from the CCTE_GLTED_hTTR assay. It is designed to make measurements of fluorescent polarization, using a form of binding reporter, as detected with Fluorescence signals by Fluorescence technology.Data from the assay component CCTE_GLTED_hTTR_0.125uM was analyzed at the assay endpoint CCTE_GLTED_hTTR_0.125uM in the positive analysis fitting direction relative to DMSO as the negative control and baseline of activity. Using a type of binding reporter, loss-of-signal activity can be used to understand a chemical's ability to displace T4 from transthyretin. To generalize the intended target to other relatable targets, this assay endpoint is annotated to the 'transporter' intended target family, where the subfamily is 'hormone carrier protein'.
Human transthyretin (TTR) assay, developed at Great Lakes Toxicology and Ecology Division (GLTED) within the EPA's Center for Computational Toxicology and Exposure (CCTE), is designed to test the chemicals' ability to displace T4 from the TTR protein. TTR (0.125uM) is incubated in presence of test chemical for 2 hours during which disrupting chemicals displace ANSA from the TTR protein. Results read fluorescence at 380 excitation and 475 emission.
`CCCCCCCCCCCC(=O)O` was tested, and the AC50 was 3.05 µM (active).
With `COc1cc([N+](=O)[O-])ccc1N` the AC50 was 14.9 µM (active).
`CCC(C)c1ccccc1O` (stereo not drawn) was tested, and the AC50 was 22.4 µM (active).
In the case of `CCCCc1ccc2ccccc2c1S(=O)(=O)O`, the AC50 is reported as 0.712 µM (active).
With `CCCCCCCCCC=CCC1CC(=O)OC1=O` (stereo not drawn) the AC50 was 7.87 µM (active).
For `CCCCCCc1ccc(N)cc1`, the AC50 was 9.58 µM (active).
With `O=C(c1ccccc1)c1ccccc1` the AC50 was 21.3 µM (active).
In the case of `Cc1[nH]nc2c1N=C(c1ccccc1Cl)c1cc([N+](=O)[O-])ccc1N2`, the AC50 is reported as 0.771 µM (active).

Source: PubChem BioAssay (EPA / NIEHS)
